Results on eight compounds are retold here after PubChem BioAssay (NCATS).

Records with an inconclusive call do not appear. A number with no mark means an inactive call. The source made the active and inactive calls. Calls come from the whole dose curve; as a rule, active = well fitted curve in the direction sought with a large enough effect; inconclusive = small, poorly fitted or top-dose-only effect, or another doubt; inactive = no such curve, though single readings can be large; an effect the other way counts as inactive or inconclusive.

Assay [1] is described as follows: BET inhibitor-based combinations targeting novel dependencies in MECOM-rearranged (r) AML: SET-2 cell line (AID 2202231).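 For viability: plate controls were DMSO treated cells for no effect and wells without cells for full effect.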 Note: nearly all actives have a fitted effect of over 35% in size. The note with it: SET-2 AML cells viability, CellTiter-Glo luminescence, 48 h; viability: stronger effect = lower value, concentration not given here. An outline of the steps: (§1)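 Readout: CellTiter-Glo luminescence. Exposure: 48 h, 11 concentrations, 500 cells/well. Metric: AUC and within-line Z-AUC after DMSO/empty-well normalization.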
(In general: Cellular ATP, detected with luciferase, serves as a proxy for viable cell number.)

The nature of assay [2]: BET inhibitor-based combinations targeting novel dependencies in MECOM-rearranged (r) AML: OCI-AML3 cell line (AID 2202232). Note: nearly all actives have a fitted effect of over 35% in size. The note with it: Potency: OCI-AML3 viability. The essentials:
as §1

Assay [3] in a line: BET inhibitor-based combinations targeting novel dependencies in MECOM-rearranged (r) AML: MV-4-11 cell line (AID 2202233). Note: nearly all actives have a fitted effect of over 45% in size. An outline of the steps: (§2)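 Seeding density was 500 cells/well, and drug exposure lasted 48 hr under standard culture conditions. Read-out used CellTiter-Glo reagent with a 15 min room-temperature incubation before luminescence measurement; AUC and Z-AUC summarize the normalized responses.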

The nature of assay [4]: BET inhibitor-based combinations targeting novel dependencies in MECOM-rearranged (r) AML: HNT-34 cell line (AID 2202234). Note: nearly all actives have a fitted effect of over 35% in size. The essentials:
as §2

Assay [5] can be described thus: BET inhibitor-based combinations targeting novel dependencies in MECOM-rearranged (r) AML: UCSD-AML1 cell line (AID 2202235). Note: nearly all actives have a fitted effect of over 40% in size. An outline of the steps:
as §2

The nature of assay [6]: BET inhibitor-based combinations targeting novel dependencies in MECOM-rearranged (r) AML: AML-191 cell line (AID 2202236; note: nearly all actives have a fitted effect of over 35% in size). The essentials:
as §1

Assay [7] is described as follows: BET inhibitor-based combinations targeting novel dependencies in MECOM-rearranged (r) AML: AML-194 cell line (AID 2202237; note: nearly all actives have a fitted effect of over 40% in size). An outline of the steps:
as §1
Potency is the fitted concentration of half-maximal effect.

In the case of `O=C([O-])C[O-].[Pt+2]`, in assay [1], the viability is 115%. The Potency entry in assay [2], in assay [3], in assay [4], in assay [5], in assay [6] and in assay [7] was “inactive” each time.
Regarding `NC(=O)c1nc(F)c[nH]c1=O`, the viability in assay [1] was 119%. For the same compound, the Potency entry in assay [2], in assay [3], in assay [4], in assay [5], in assay [6] and in assay [7] was “inactive” in each case.
As to `COCCOC(=O)N1CCN(S(=O)(=O)c2cc(F)c(Oc3ccc(Cl)cc3)c(F)c2)C(C(=O)NO)C1` (stereo unspecified), the Potency in assay [1] is 10500 nM (active); in assay [2], 14800 nM (active); in assay [3], 16600 nM (active); in assay [4], 5900 nM (active); in assay [5], 10500 nM (active); in assay [6] it was 8330 nM (active). Besides, in assay [7], the Potency is 8330 nM (active).
Take `C[C@@H](Oc1ccc2[nH]nc(/C=C/c3cnn(CCO)c3)c2c1)c1c(Cl)cncc1Cl`: the Potency was 1050 nM (active) in assay [1]; 8330 nM (active) in assay [2]; 296 nM (active) in assay [3]; 662 nM (active) in assay [4]; 1050 nM (active) in assay [5]; 833 nM (active) in assay [6]. The Potency in assay [7] was 934 nM (active).
Turning to `C[C@@H](Oc1cc(C(=O)Nc2ccc(C(=O)N3CCN(C)CC3)cc2)nnc1N)c1c(Cl)ccc(F)c1Cl`, the Potency in assay [1] was 18600 nM (active); in assay [2] it was 5900 nM (active); in assay [3] it was 1660 nM (active); in assay [4], 1180 nM (active); in assay [5] it was 1180 nM (active); in assay [6], 934 nM (active). Besides, the Potency in assay [7] was 934 nM (active).
For the compound `Cc1ccc(NC(=O)c2ccc3c(c2)OCCO3)cc1NC(=O)c1ccc2nc(OCCN3CCCC3)ccc2c1`, the Potency in assay [1] was 144 nM (active); in assay [2], 257 nM (active); in assay [3], 91 nM (active); in assay [4] it was 45.6 nM (active); in assay [5], 129 nM (active); in assay [6], 162 nM (active). Besides, the Potency in assay [7] was 204 nM (active).
Turning to `Cn1cc(CNCC2CCN(c3ncc(C(=O)NO)cn3)CC2)c2ccccc21`, the Potency was 148 nM (active) in assay [1]; 118 nM (active) in assay [2]; 83.3 nM (active) in assay [3]; 118 nM (active) in assay [4]; 105 nM (active) in assay [5]; 148 nM (active) in assay [6]. Also, in assay [7], the Potency is 332 nM (active).
As to `CN(C(=O)c1c(O)c2ccccc2n(C)c1=O)c1ccccc1`, in assay [1], the viability was 76.1%. The Potency result in assay [2], in assay [3], in assay [4], in assay [5], in assay [6] and in assay [7] was “inactive” throughout.

As a reminder, the viability is a read-out of living cells in per cent, often relative to untreated cells.
